The campaign covered roughly 200,000 compounds. About 1,600 (0.8%) were called active.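 Rule for the calls: active = plate Z-score above 3 for both tubulin-high and condensed-nucleus cell shares, with cell loss under 80%, at 10 µM; inactive = the rest, inconclusive results apart.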 Many of the other results were omitted from the sample, so actives are more common in it than they were.
assay: microtubule stabilizers in HeLa cells, primary screen, imaging, high-content imaging (AID 2205); settings: HeLa tubulin immunostaining HCS, 24 h, at 10 µM; % Hoechst-high responders: measured here: nuclear condensation Hoechst responders, stronger effect = higher value, share of cells brighter than vehicle mean+2SD; % tubulin-high responders: stronger effect = higher value, share of cells brighter than vehicle mean+2SD; toxicity: measured here: cytotoxicity by cell density;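 for % tubulin-high responders: anti alpha tubulin signal scored within the nucleus-defined area of each cell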;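 for toxicity: 0% = mean cell density of plate MIN control wells and 100% = no cells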

Row | Structure (SMILES) | % Hoechst-high responders [%] | % tubulin-high responders | toxicity [%]
1 | COc1ccc([N+](=O)[O-])cc1NC(=O)CC1SC(=Nc2cccc(C)c2C)N(/N=C(\C)c2ccc(C)cc2)C1=O (stereo not drawn) | 1.74 | 1.39% (inactive) | 6.54
2 | Cc1csc(CN(C)C(=O)CC2C(=O)NCCN2CC(C)(C)C)n1 (stereo not drawn) | 2.16 | 2.8% (inactive) | 7.49
3 | CN(CC(=O)NC1CCCC1)S(=O)(=O)c1cnc[nH]1 | 1.61 | 4.66% (inactive) | 8.08
4 | c1ccc(C2CNCc3c2ccc2ccccc32)cc1 (stereo not drawn) | 32.1 | 14% (active) | 25.9
5 | CCOC(=O)c1sc2nc(CSc3ccccc3)[nH]c(=O)c2c1C | 28.5 | 17.6% (active) | 32.2
6 | COc1ccc(C2C(C#N)=C(N)Oc3cc(N)ccc32)cc1OC (stereo not drawn) | 17.3 | 44.5% (active) | 68
7 | COC(=O)CNC(=O)c1ccccc1F | 1.58 | 0.975% (inactive) | 9.24
8 | CC(C)Cc1nc(Nc2ccc(S(=O)(=O)N3CCCC3)cc2)c2nnn(Cc3ccccc3)c2n1 | 2.68 | 3.7% (inactive) | 11.3
9 | COC(=O)c1cc(C(=O)N(Cc2ccccc2)c2ccccn2)cc([N+](=O)[O-])c1 | 2.13 | 3.91% (inactive) | 2.76
10 | COc1ccc(C(=O)NN(C)c2nc(-c3ccccc3)cc(C)c2S(C)(=O)=O)cc1 | 3.04 | 2.71% (inactive) | 4.33
11 | CCC(C)(C(=O)Nc1ccccc1C)N(C(=O)CNC(C)=O)c1ccc(C)cc1 (stereo not drawn) | 3.25 | 4.21% (inactive) | 4.1
12 | COc1ccc(/C=C/C(=O)OCC(=O)Nc2cccc(Oc3ccccc3)c2)c(OC)c1 | 4.35 | 1.52% (inactive) | 2.38
13 | COc1ccc(C(=O)n2nc(-c3ccc(C)cc3)nc2N)cc1OC | 34.9 | 48.4% (active) | 31.5
14 | CCC(=O)/C=C1\Sc2ccccc2N1CC | 0.853 | 4.83% (inactive) | 6.64
15 | O=C1CC(N2CCN(c3ccc(F)cc3)CC2)C(=O)N1c1ccccc1 (stereo not drawn) | 1.93 | 2.61% (inactive) | 4.03
16 | CCOc1cccc(/C=C/c2ccc3ccccc3n2)c1OC(C)=O | 3.95 | 5.51% (inactive) | 3.2
17 | CCOc1cc(NS(=O)(=O)c2ccc(OC)cc2)c(OCC)cc1NC(C)=O | 0.933 | 2.92% (inactive) | 3.17
18 | COc1cccc(-n2c(SCC(=O)NC3CCCCC3)nc3n[nH]c(C)c3c2=N)c1 | 11.3 | 18.4% (active) | 62.6
19 | CN1CCN(c2ccc(NC(=O)c3ccc4c(c3)[nH]c(=O)n4Cc3ccc(F)cc3)cc2)CC1 | 2.93 | 3.59% (inactive) | 6.48
20 | Cc1oc2cc([N+](=O)[O-])c(O)c([N+](=O)[O-])c2c1C(=O)c1ccc(Br)cc1 | 1.62 | 3.42% (inactive) | 6.71
21 | CCOC(=O)N1CCN(C(=O)c2ccccc2N(Cc2ccccc2)S(=O)(=O)c2ccc(OC)cc2)CC1 | 60.4 | 17.8% (active) | 42.6
22 | CCN(CC)c1ccc(S(=O)(=O)N2CCOCC2)cc1NC(=O)CSc1cccc[n+]1[O-] | 1.88 | 2.6% (inactive) | 2.07
23 | CCO[C@H]1OC(C(=O)Nc2ccccc2)=C[C@@H](C2CC2)[C@@H]1CCCO | 1.42 | 1.2% (inactive) | 3.73
24 | O=c1oc2ccccc2cc1-c1cn(-c2ccccc2)c(=S)[nH]1 | 36.5 | 12.5% (active) | 39.3

Row | Structure (SMILES) | % Hoechst-high responders [%] | % tubulin-high responders | toxicity [%]
25 | CCOC(=O)c1cc(NC(=O)c2cccnc2)cc(C(=O)OCC)c1 | 1.98 | 4.37% (inactive) | 5.37
26 | CCCc1nc2c(c(=O)c3ccccc3n2C)c(=O)n1C1CCCCCC1 | 3.07 | 3.44% (inactive) | 9.47
27 | COc1ccc(C(=O)n2nc(-c3ccc(Cl)cc3)nc2N)cc1OC | 2.89 | 4.28% (inactive) | 4.28
28 | O=C(NNC(=S)NC(=O)c1cn(-c2ccccc2)nc1-c1ccccc1)c1ccncc1 | 2.91 | 5.93% (inactive) | 6.44
29 | O=C(CSc1ccc2nnc(-c3ccccc3)n2n1)N1CCCc2ccccc21 | 4.1 | 2.62% (inactive) | 12.3
30 | Cc1cccc(CSc2nnc(NC(=O)CSc3nnc(C)s3)s2)c1 | 1.18 | 2.97% (inactive) | 12.2
31 | C/[N+]([O-])=C\c1ccc([N+](=O)[O-])o1 | 1.53 | 1.72% (inactive) | 3.24
32 | CN(Cc1ccccc1)C(=O)COC(=O)c1ccccc1Nc1ccccc1 | 1.59 | 6.59% (inactive) | 4.42
33 | NS(=O)(=O)c1ccc(NC(=O)COC(=O)c2ccc(Cl)nc2)cc1 | 1.74 | 3.68% (inactive) | 9.84
34 | CC1=C(C(=O)OCc2ccccc2)C(c2ccco2)n2ncnc2N1 (stereo not drawn) | 2.47 | 2.96% (inactive) | 10.1
35 | O=C(/C=C/c1cccs1)NCc1cccnc1 | 2.05 | 2.55% (inactive) | 5.06
36 | COc1ccccc1N1CC(O)=C(c2nc3ccccc3s2)C1=N | 9.29 | 17.8% (active) | 14.3
37 | Cc1[nH]n(-c2ccccc2)c(=O)c1/C=N/NC(=O)c1ccoc1C | 1.51 | 1.79% (inactive) | 2.88
38 | Cc1ccccc1-c1nc(C#N)c(NCc2ccco2)o1 | 2.06 | 1.4% (inactive) | 7.65
39 | CCOc1ccc2c(c1)C(c1ccc(C)cc1)=NNC(c1ccc(C)cc1)=N2 | 14.4 | 37.8% (active) | 35.7
40 | COc1cccc(C(=O)Nc2ccc(N3CCCC3)cc2)c1 | 30.7 | 25.7% (active) | 50.6
41 | C=C(C)COc1ccc(-c2n[nH]c(C)c2-c2ccccc2OC)c(O)c1 | 4.86 | 6.2% (inactive) | 5.28
42 | COC(=O)C1C(=O)NCC1c1ccc(C)cc1 (stereo not drawn) | 1.21 | 1.21% (inactive) | 6.65
43 | COc1ccc(Nc2oc(-c3ccccc3Cl)nc2C#N)cc1 | 19.8 | 22.5% (active) | 63.9
44 | COC(=O)c1ccc(NCC(=O)N2CCCCCC2)cc1 | 2.09 | 3.14% (inactive) | 2.78
45 | CCCOC(=O)c1[nH]c2c(c1C)C(=O)CC(c1cc(OC)c(OC)c(OC)c1)C2 (stereo not drawn) | 1.51 | 5.08% (inactive) | 9.25
46 | Cc1ccc(-c2csc(SCC(=O)Nc3cc(C)on3)n2)cc1 | 0.903 | 2.28% (inactive) | 2.29
47 | CC(Sc1nnc2c(n1)C1CCC2(C)C1(C)C)C(=O)Nc1ccccc1 (stereo not drawn) | 3 | 3.52% (inactive) | 9.4
48 | O=C(Nc1ccccc1)/C(=C/c1ccc([N+](=O)[O-])cc1)NC(=O)c1ccccc1 | 4.34 | 2.81% (inactive) | 7.05

Row | Structure (SMILES) | % Hoechst-high responders [%] | % tubulin-high responders | toxicity [%]
49 | COc1ccccc1NC(=O)C1=C(C)Nc2nc3ccccc3n2C1c1cccs1 (stereo not drawn) | 37.9 | 14.5% (active) | 54.8
50 | CC(C)(C)NC(=O)Cn1cnc2cc([N+](=O)[O-])ccc2c1=O | 1.76 | 5.69% (inactive) | 5.93
51 | COc1ccc(-c2csc(Nc3ccc(O)cc3)n2)cc1 | 4.55 | 6.13% (inactive) | 2.94
52 | O=C(Nc1ccn(Cc2ccc(F)cc2)n1)c1ccncc1 | 1.77 | 2.77% (inactive) | 3.59
53 | CC[C@H]1CN2CCc3cc(OC)c(OC)cc3[C@@H]2C[C@@H]1C[C@H]1NCCc2cc(OC)c(OC)cc21 | 20.9 | 55.7% (active) | 75.2
54 | CCOC(=O)c1sc2nc(CSCC(=O)OCc3ccc(C(=O)OC)o3)[nH]c(=O)c2c1C | 1.26 | 1.86% (inactive) | 6.86
55 | Cc1c(CN2CCC(CO)(CCOc3ccccc3)CC2)[nH]c2ccc(Cl)cc12 | 7.79 | 27.6% (active) | 29.9
56 | COc1ccc(-c2n[nH]c(C)c2-c2ccc(OC)c(OC)c2)c(O)c1 | 19 | 42.8% (active) | 76
57 | COC(=O)C1=C(C)OC(N)=C(C#N)C1c1cc(OC)ccc1OC (stereo not drawn) | 4.1 | 4.68% (inactive) | 10.9
58 | Cc1cc(C)n(-c2cc(Oc3ccccc3)ncn2)n1 | 0.881 | 1.4% (inactive) | 3.38
59 | CCc1ccc(NC(=O)CC2C(=O)NCCN2C(=S)Nc2ccccc2)cc1 (stereo not drawn) | 3 | 3.9% (inactive) | 11.2
60 | COc1ccc(C(=O)CSc2nnc(COc3ccccc3)n2Cc2ccco2)cc1 | 8.33 | 11.9% (inactive) | 4.55
61 | CC1(C)CC(=O)C(CC(=O)N2CCC(Cc3ccccc3)CC2)C(=O)C1 | 2.54 | 4.67% (inactive) | 7.14
62 | c1ccc(CN=C2Nc3ccccc3CS2)nc1 | 1.84 | 4.7% (inactive) | 4.5
63 | C/C(CC1CC(C)(C)OC1=O)=N/Nc1nc(-c2ccccc2)cs1 (stereo not drawn) | 2.24 | 6.39% (inactive) | 11.5
64 | Cc1cc(C)c2c3c(sc2n1)C(c1ccccc1)C(C#N)=C(N)O3 (stereo not drawn) | 7.37 | 12.3% (inactive) | 9.16
65 | CC1CCN(c2ccc([N+](=O)[O-])cc2C(N)=O)CC1 | 1.09 | 5.37% (inactive) | 13
66 | O=C(CCN1C(=O)/C(=C/c2cccs2)SC1=S)NNC(=O)c1cccc(O)c1 | 1.28 | 1.78% (inactive) | 8.2
67 | CC(C(=O)NCC1CCCCC1)N(C)Cc1cccc(Cl)c1 (stereo not drawn) | 0.921 | 4.54% (inactive) | 21.1
68 | CS(=O)(=O)Nc1ccc(C2=NN(S(C)(=O)=O)C(c3cccs3)C2)cc1 (stereo not drawn) | 1.8 | 1.74% (inactive) | 6.29
69 | CCOc1ccc(NS(=O)(=O)c2ccc(C)c(C(N)=O)c2)cc1 | 2.61 | 1.97% (inactive) | 4.14
70 | Cc1nn(CC2CC2)c(=O)n1N(C)c1ncc(C(F)(F)F)cc1Cl | 3.3 | 5.71% (inactive) | 3.78
71 | Cc1nccn1CCCNC(=O)CC1C(=O)NCCN1Cc1ccc(Cl)c(F)c1 (stereo not drawn) | 2.31 | 2.68% (inactive) | 1.05
